Laboratory results taken from PubChem BioAssay AID1745847 (National Center for Advancing Translational Sciences (NCATS), 2022).
The campaign covered roughly 2,100 compounds. About 670 (32%) were called active. Another 50% or so got no clear call; they are omitted. Calls come from the whole dose curve; as a rule, active = well fitted inhibition curve with a large enough effect; inconclusive = small, poorly fitted or top-dose-only effect; inactive = no such curve, though single readings can be large or run the other way. Some of the results follow.

assay: CMV-Luciferase Counterscreen for Inhibitors of ATXN expression; conditions: HEK-293 CMV-luciferase reporter, luminescence, 24 h; series mostly up to 57.5 µM; activity change, negative = inhibition: at the top concentration; note: nearly all actives have a fitted effect of over 55% in size
% is set by controls: 0 for no effect and ±100 for the full control effect; potency is the fitted concentration of half-maximal effect.

Compound | Potency | activity change, negative = inhibition
COc1cccc(C(=O)c2sc(NC(C)C)nc2N)c1 | – | 267% [at 11.4 µM] (inactive)
CN(C)CCNC(=O)c1cccc(-c2cnc3c(NC=O)cc(-c4cccs4)cn23)c1 | – | 0.48% (inactive)
CCOC(=O)COc1ccc(Br)cc1/C=C/c1[nH]c(=O)[nH]c(=O)c1[N+](=O)[O-] | – | 3.24% [at 11.4 µM] (inactive)
Cc1ccc(C(=O)O)cc1N1C(=O)c2cccc3c([N+](=O)[O-])ccc(c23)C1=O | – | 4.18% (inactive)
CCOC(=O)N1CCN(c2ccnc3cc(Cl)ccc23)CC1 | 2.51 µM (active) | –
CCCCN(C(=O)c1cccc2c(=O)c(C)c(-c3ccccc3)oc12)c1ccccc1 | 12.6 µM (active) | –
Brc1cnc2nc(SCc3nc4ccccc4[nH]3)[nH]c2c1 | – | 361% [at 11.4 µM] (inactive)
Nc1nc(NCCc2ccccc2)nc(NCc2ccccc2)c1[N+](=O)[O-] | – | -24% (inactive)
Clc1ccc2c(NCc3ccccc3)ccnc2c1 | 8.91 µM (active) | –
O=S(=O)(c1ccc(Cl)cc1)N1CCN(Cc2ccc(O)c3ncccc23)CC1 | 8.91 µM (active) | –
COc1ccc(C(=O)N2CCN(c3nc(C4CC4)nc4sc(C)c(C)c34)CC2)cc1 | 17.8 µM (active) | –
O=C(/C=C\c1ccco1)Nc1nc(-c2ccc3ccccc3c2)cs1 | 3.16 µM (active) | –
N#Cc1nc(Cc2cccc3ccccc23)oc1NCc1ccc(F)cc1 | 12.6 µM (active) | –
Cc1cccc(N(CC(O)CON=C2c3ccccc3-c3ccccc32)S(C)(=O)=O)c1 (stereo not drawn) | 25.1 µM (active) | –
OC(c1cc(-c2cccc(Cl)c2)nc2ccccc12)C1CCCCN1 (stereo not drawn) | 22.4 µM (active) | –
CC(=O)c1cccc(-c2cnc3c(NC=O)cc(-c4ccccc4F)cn23)c1 | – | -18.2% [at 11.4 µM] (inactive)
CN(C)S(=O)(=O)c1ccc(-c2csc(N/N=C/c3ccco3)n2)cc1 | 2.51 µM (active) | –
O=C(N/N=C/c1ccc(O)cc1O)c1ccncc1 | 3.98 µM (active) | –
COc1ccc(CC(=O)Nc2nc(-c3ccc(F)c(F)c3)cs2)cc1OC | 6.31 µM (active) | –
O=C(O)COc1ccc2oc3ccccc3c2c1 | – | -24.7% [at 11.4 µM] (inactive)
Cc1ccn2c(Nc3ccccc3C)c(-c3ccccn3)nc2c1 | 5.01 µM (active) | –
Cn1c(CCc2nc3ccccc3[nH]2)nnc1SCC#N | – | -22.2% (inactive)

Compound | Potency | activity change, negative = inhibition
CN(C)CCCN(C(=O)c1ccc(S(=O)(=O)N2CCCCCC2)cc1)c1nc2ccc(Br)cc2s1 | – | -16.1% [at 11.4 µM] (inactive)
O=[N+]([O-])c1c(Nc2ccccn2)cc(Cl)c2nonc12 | 11.2 µM (active) | –
CCCCC(=O)OCC(=O)C1(O)Cc2c(O)c3c(c(O)c2C(OC2CC(NC(=O)C(F)(F)F)C(O)C(C)O2)C1)C(=O)c1c(OC)cccc1C3=O (stereo not drawn) | 3.16 µM (active) | –
CN(C)c1ccc2c(c1)OC(N)=C(C#N)C2c1cccc(F)c1 (stereo not drawn) | – | -18.1% (inactive)
COc1ccc(S(=O)(=O)Nc2ccc(F)cc2)cc1N(C)S(=O)(=O)c1ccc(Cl)cc1 | 10 µM (active) | –
C=CCOC(=O)C1=C[C@@H](c2ccc3c(c2)OCO3)C[C@@H](OCCCCO)O1 | – | 5.8% (inactive)
CC(=O)N(C1=C(Cl)C(=O)c2ccccc2C1=O)C1CCCCC1 | 12.6 µM (active) | –
O=C(c1ccc(CS(=O)Cc2ccccc2Cl)o1)N1CCN(c2cccc(Cl)c2)CC1 (stereo not drawn) | 20 µM (active) | –
CCCCNCCCOc1cccc(Cl)c1Cl | – | -18.4% (inactive)
CN(C)CCCNc1nc2cc(-c3ccc(F)cc3)sc2c(=O)n1C | – | -18.5% (inactive)
COc1ccc(/C=N/NC(=O)c2cccc([N+](=O)[O-])c2)c2ccccc12 | – | -1.17% [at 11.4 µM] (inactive)
COc1ccc(C(CCNC(C)c2ccccc2)c2ccc(F)cc2)cc1 (stereo not drawn) | – | -22.5% (inactive)
C=CS(=O)(=O)c1c2cc(OC)ccc2nc2ccc(OC)cc12 | – | -18.3% (inactive)
COC(=O)c1ccc(Oc2nc(NC(C)C)nc(N(C)C)n2)cc1 | – | -22.6% [at 11.4 µM] (inactive)
O=C(/C=C/Nc1ccc(S(=O)(=O)Nc2ncccn2)cc1)c1ccc(Cl)c(Cl)c1 | – | -27% (inactive)
O=c1c2ccccc2sc2c(CO)ccc(NCCN3CCCCC3)c12 | 22.4 µM (active) | –
CCCCOc1ccc(C(=O)NNC(=O)c2cnccn2)cc1OC | 10 µM (active) | –
CCOC(=O)C(=CNc1ccc2c(c1)nnn2-c1ccc(Cl)cc1)C(=O)OCC | – | 7.31% (inactive)
Cc1[nH]c(-c2ccc(F)cc2)cc1C(=O)N1CCN(c2ccc(Cl)cc2)CC1 | 22.4 µM (active) | –
CCOC(=O)C(C(C)=O)c1c(Br)c(O)c(O)c2c(C(=O)c3ccc(C)cc3)coc12 (stereo not drawn) | 2.51 µM (active) | –
CCn1c2ccccc2c2cc(NC(=O)COC(=O)c3cccc(S(=O)(=O)NC)c3)ccc21 | – | 21.7% (inactive)
CC(=O)N1CCN(c2ccc(Oc3ccc([N+](=O)[O-])c(C(F)(F)F)c3)cc2)CC1 | 7.94 µM (active) | –

Compound | Potency | activity change, negative = inhibition
CCOC(=O)N1CCN(c2ncnc3c2[nH]c2ccc(F)cc23)CC1 | 3.55 µM (active) | –
O=C(C1CCC(CNS(=O)(=O)c2cccs2)CC1)N1CCN(c2ccc(F)cc2)CC1 (stereo not drawn) | 4.47 µM (active) | –
CC(=O)Oc1ccc(C23c4ccccc4C2(OC(C)=O)c2cc(OC(C)=O)ccc23)cc1 (stereo not drawn) | 25.1 µM (active) | –
Cc1c(C(=O)N/N=C/c2c(O)ccc3ccccc23)nnn1-c1nonc1N | 0.282 µM (active) | –
O=S(=O)([N-]c1nc2ccccc2nc1-[n+]1ccc(Cc2ccccc2)cc1)c1ccc(Br)s1 | 14.1 µM (active) | –
CCCC[C@@H](CNC)NC[C@H](NCCCCC1CCCCC1)C(C)C | 35.5 µM (active) | –
Oc1c(Cl)cc(Cl)cc1/C=N/Nc1ncc(Br)cn1 | 2 µM (active) | –
COc1cccc(/C=N/NC(=O)CNC(=O)C2COc3ccccc3O2)c1O (stereo not drawn) | 7.94 µM (active) | –
O=C(Nc1cccnc1)C1Cc2c(-c3ccc4c(c3)OCO4)ccnc2O1 (stereo not drawn) | – | -23.6% [at 11.4 µM] (inactive)
O=C(Nc1ccc2oc(=O)ccc2c1)c1ccc(-c2cccc(Cl)c2)o1 | – | -21.8% (inactive)
Cc1ccnc(NC(=O)CCCc2c[nH]c3ccccc23)c1 | – | 484% [at 11.4 µM] (inactive)
CCc1ccc(N2CC(C(=O)N/N=C/c3cc([N+](=O)[O-])ccc3O)CC2=O)cc1 (stereo not drawn) | 10 µM (active) | –
CN[C@H]1C[C@H]2c3[nH]c4ccc(-c5ccc(OC)cc5)cc4c3CCN2C(=O)[C@H]1[C@H](C)O | 3.55 µM (active) | –
CC[n+]1ccccc1/C=C1\Sc2ccc(C)cc2N1C | 6.31 µM (active) | –
Cn1c(/C=C/c2ccc(Cl)cc2)c([N+](=O)[O-])c(=O)n(C)c1=O | 31.6 µM (active) | –
CC(C)[C@@H]1CC[C@@H](C)C[C@H]1OC(=O)C[n+]1cc(-c2ccc(Cl)cc2)n2c1CCCCC2 | 14.1 µM (active) | –
CCc1ccc(CNC(=O)c2cc3c(C)nc4ccccc4c3o2)cc1 | 10 µM (active) | –
CCCCc1ccc(NC(=O)N2CCN(c3cc(C)nc4ccccc34)CC2)c(C)c1 | 12.6 µM (active) | –
COc1ccc(O)c(/C=N/NC(=O)CCC(=O)Nc2cccc(C)c2)c1 | 10 µM (active) | –
O=c1c2c(nc3c(-c4ccc(Cl)cc4)c[nH]n13)CCCC2 | 0.891 µM (active) | –
O=C(CNC(=O)c1ccc(F)cc1)N/N=C/c1cc(Br)ccc1OC(=O)/C=C/c1ccco1 | 8.91 µM (active) | –
Cc1cc(C)c2c(CC(=O)Nc3ccc(Cl)cn3)coc2c1 | – | 21.1% [at 11.4 µM] (inactive)

Compound | Potency | activity change, negative = inhibition
CCOC(=O)c1c(-c2ccccc2)oc2cc(CN(C)C)c(O)c(CN(C)C)c12 | 8.91 µM (active) | –
CCN(CC)c1ccc(/C=C/c2cccc[n+]2C)c(OC)c1 | 2 µM (active) | –
CCc1nc2ccc(C(=O)Nc3cccc(NS(C)(=O)=O)c3)cn2c1N(CC)Cc1cccc(Br)c1 | 31.6 µM (active) | –
Cn1cc(/C=C/c2cc[n+](C)cc2)c2cc(F)ccc21 | 11.2 µM (active) | –
CCC(=O)NC(c1ccc(OC)c(OC)c1)c1cc(Cl)c2cccnc2c1O (stereo not drawn) | 1.41 µM (active) | –
CC(=O)NC(c1ccco1)c1cc(Cl)c2cccnc2c1O (stereo not drawn) | 7.94 µM (active) | –
O=C(CSc1n[nH]c(-c2ccccn2)n1)Nc1ccccc1 | 7.94 µM (active) | –
CC(C)(C)c1ccc(NC(=O)N2CCCN(c3c(Cl)cncc3Cl)CC2)cc1 | – | -11.8% (inactive)
Cc1cc(Nc2cccc([N+](=O)[O-])c2)n2c(nc3ccccc32)c1C#N | 1.26 µM (active) | –
O=C(Nc1ccccc1Cl)N1CCCN(c2nc(-c3ccccc3)ns2)CC1 | 14.1 µM (active) | –
CCCC(=O)NC(c1ccc(OC)c(OC)c1)c1cc(Cl)c2cccnc2c1O (stereo not drawn) | 4.47 µM (active) | –
NC(=O)c1cccc(-c2ccnc3c2CC(C(=O)Nc2cccc(C(F)(F)F)c2)O3)c1 (stereo not drawn) | 3.98 µM (active) | –
COc1cc(C=CC(=O)c2cc(OC)c(OC)c(OC)c2)cc(OC)c1OC | 12.6 µM (active) | –
CN(C)CCNC(=O)c1cccc(-c2cnc3c(NC=O)cc(-c4cccc(C(F)(F)F)c4)cn23)c1 | 22.4 µM (active) | –
CCc1ccc(CNC(=O)C2CCN(c3nnc(C)c4c(C)n(-c5ccc(C)cc5)nc34)CC2)cc1 | – | -27.5% (inactive)
O=c1[nH]c(=O)n(C2C[C@H](O)[C@@H](CO)O2)cc1C(F)(F)F (stereo partly drawn) | 2.82 µM (active) | –
CC(=O)NC(c1ccc2ccccc2c1)c1ccc2cccnc2c1O (stereo not drawn) | 0.355 µM (active) | –
NC(Cc1ccc(F)cc1)c1csc(Nc2cc(NCc3ccco3)ncn2)n1 (stereo not drawn) | – | 0.881% [at 11.4 µM] (inactive)
CC(C)C(=O)NC(c1cccc([N+](=O)[O-])c1)c1ccc2cccnc2c1O (stereo not drawn) | 2.82 µM (active) | –
O=C(OCCN1C(=O)c2cccc3c(N4CCOCC4)ccc(c23)C1=O)c1ccccc1Cl | 15.8 µM (active) | –
C/C(=N\OCC(=O)N/N=C/c1ccccc1O)c1cccs1 | 12.6 µM (active) | –
C/C(=N\NC(=O)c1cc(-c2cccnc2)nc2ccccc12)c1ccc(O)cc1O | 2.51 µM (active) | –
